# According to the supplement of paper PMC8728848:
# About 410 targets per protein were measured; listed, in parts, are those with the strongest signals and a random draw of the rest.
# Legend:
# Experiment in all cases: glycan array binding signal (z-score within array); higher = stronger binding
# Conditions in all cases: glycan notation: IUPAC condensed, linker removed
# [1] = target: Gal6S(b1-4)Glc6S
# Outline: (§1)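 From the Consortium for Functional Glycomics database, 3228 arrays were curated, keeping only those whose protein sequence was available. Binding is given as a within-array Z-score averaged across arrays sharing a protein sequence and across linkers. Negative Z-scores can be read as non-binding.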
# [2] = target: GalNAc(b1-4)GlcNAc(b1-2)Man
# Outline: as §1
# [3] = target: GalNAc(b1-4)GlcNAc6S
# Outline: as §1
# [4] = target: GlcA(b1-6)Gal
# Outline: as §1
# [5] = target: GlcNAc(b1-2)[GlcNAc(b1-4)]Man(a1-3)[GlcNAc(b1-4)][GlcNAc(b1-2)[GlcNAc(b1-6)]Man(a1-6)]Man(b1-4)GlcNAc(b1-4)[Fuc(a1-6)]GlcNAc
# Outline: as §1
# [6] = target: GlcNAc(b1-3)Gal(b1-4)GlcNAc(b1-2)Man(a1-3)[GlcNAc(b1-3)Gal(b1-4)GlcNAc(b1-2)Man(a1-6)]Man(b1-4)GlcNAc(b1-4)GlcNAc
# Outline: as §1
# [7] = target: GlcNAc(b1-3)Man
# Outline: as §1
# [8] = target: GlcNAc(b1-3)[GlcNAc(b1-4)][GlcNAc(b1-6)]GlcNAc
# Outline: as §1
# [9] = target: Man(a1-2)Man(a1-3)Man
# Outline: as §1
# [10] = target: Man(a1-3)[Man(a1-6)]Man(a1-6)[Man(a1-2)Man(a1-3)]Man(b1-4)GlcNAc(b1-4)GlcNAc
# Outline: as §1
# [11] = target: Neu5Ac(a2-3)Gal(b1-3)[Fuc(a1-4)]GlcNAc
# Outline: as §1
# [12] = target: Neu5Ac(a2-3)Gal(b1-4)GlcNAc(b1-2)Man(a1-3)[Neu5Ac(a2-3)Gal(b1-4)GlcNAc(b1-2)Man(a1-6)]Man(b1-4)GlcNAc(b1-4)GlcNAc
# Outline: as §1
# [13] = target: Neu5Ac(a2-3)Gal(b1-4)GlcNAc(b1-2)[Neu5Ac(a2-3)Gal(b1-4)GlcNAc(b1-4)]Man(a1-3)[GlcNAc(b1-4)][Neu5Ac(a2-3)Gal(b1-4)GlcNAc(b1-4)Man(a1-6)]Man(b1-4)GlcNAc(b1-4)GlcNAc
# Outline: as §1
# [14] = target: Neu5Ac(a2-3)Gal(b1-4)GlcNAc(b1-2)[Neu5Ac(a2-3)Gal(b1-4)GlcNAc(b1-6)]Man(a1-6)[Neu5Ac(a2-3)Gal(b1-4)GlcNAc(b1-2)Man(a1-3)]Man(b1-4)GlcNAc(b1-4)GlcNAc
# Outline: as §1
# [15] = target: Neu5Ac(a2-3)Gal(b1-4)GlcNAc(b1-3)Gal(b1-4)GlcNAc(b1-3)GalNAc
# Outline: as §1
# [16] = target: Neu5Ac(a2-3)Gal(b1-4)[Fuc(a1-3)]GlcNAc(b1-3)Gal
# Outline: as §1
# [17] = target: Neu5Ac(a2-3)Gal(b1-4)[Fuc(a1-3)]GlcNAc(b1-6)[Neu5Ac(a2-3)Gal(b1-3)]GalNAc
# Outline: as §1
# [18] = target: Neu5Ac(a2-3)GalNAc
# Outline: as §1
# [19] = target: Neu5Ac(a2-3)[GalNAc(b1-4)]Gal(b1-4)Glc
# Outline: as §1
# [20] = target: Neu5Ac(a2-6)Gal(b1-4)GlcNAc(b1-2)Man(a1-3)Man(b1-4)GlcNAc(b1-4)GlcNAc
# Outline: as §1
# [21] = target: Neu5Ac(a2-6)Gal(b1-4)GlcNAc(b1-2)Man(a1-3)[Neu5Ac(a2-6)Gal(b1-4)GlcNAc(b1-2)Man(a1-6)]Man(b1-4)GlcNAc(b1-4)[Fuc(a1-6)]GlcNAc
# Outline: as §1
# [22] = target: Neu5Ac(a2-6)Gal(b1-4)GlcNAc(b1-2)Man(a1-6)[GlcNAc(b1-2)Man(a1-3)]Man(b1-4)GlcNAc(b1-4)GlcNAc
# Outline: as §1
# [23] = target: Neu5Ac(a2-6)Gal(b1-4)GlcNAc(b1-2)Man(a1-6)[Man(a1-3)]Man(b1-4)GlcNAc(b1-4)GlcNAc
# Outline: as §1
# [24] = target: Neu5Ac(a2-6)Gal(b1-4)GlcNAc(b1-2)[Neu5Ac(a2-6)Gal(b1-4)GlcNAc(b1-4)]Man(a1-3)[GlcNAc(b1-4)][Neu5Ac(a2-6)Gal(b1-4)GlcNAc(b1-2)[Neu5Ac(a2-6)Gal(b1-4)GlcNAc(b1-6)]Man(a1-6)]Man(b1-4)GlcNAc(b1-4)GlcNAc
# Outline: as §1
# [25] = target: Neu5Ac(a2-6)Gal(b1-4)GlcNAc(b1-2)[Neu5Ac(a2-6)Gal(b1-4)GlcNAc(b1-6)]Man(a1-6)[Neu5Ac(a2-6)Gal(b1-4)GlcNAc(b1-2)Man(a1-3)][GlcNAc(b1-4)]Man(b1-4)GlcNAc(b1-4)GlcNAc
# Outline: as §1
# [26] = target: Neu5Ac(a2-6)Gal(b1-4)GlcNAc(b1-3)Gal(b1-4)GlcNAc(b1-3)Gal(b1-4)GlcNAc(b1-2)Man(a1-3)[Neu5Ac(a2-6)Gal(b1-4)GlcNAc(b1-3)Gal(b1-4)GlcNAc(b1-3)Gal(b1-4)GlcNAc(b1-2)Man(a1-6)]GalNAc
# Outline: as §1
# [27] = target: Neu5Gc(a2-6)GalNAc
# Outline: as §1
binder,measurement,setting,value
"Ovorubin (Pomacea canaliculata), J7I2T6 (protein) MFVATSLLLAIATLVVRASPHNYLIMDIEPPKSVSERDILNLLSPLQVKHSFRVTGSTRLLIVIRLDAQSYEKLDEITVPGKVEVIPAVNMADTMERCGVSWPRVELTDDNVTLFESESTLTDVTKEQLKAMLIGYGEHMSGLLQAHRFEYYQAAGATPHRHFVFVNSVPDEIEVFGREGVDIWGGPGEFVVKPQYVTRI",glycan array binding signal (z-score),[1],3.93
same,glycan array binding signal (z-score),[2],-0.618
same,glycan array binding signal (z-score),[3],-0.066
same,glycan array binding signal (z-score),[4],-0.181
same,glycan array binding signal (z-score),[5],-0.233
same,glycan array binding signal (z-score),[6],-0.39
same,glycan array binding signal (z-score),[7],-0.105
same,glycan array binding signal (z-score),[8],7.53
same,glycan array binding signal (z-score),[9],0.255
same,glycan array binding signal (z-score),[10],-0.9
same,glycan array binding signal (z-score),[11],-0.148
same,glycan array binding signal (z-score),[12],-0.45
same,glycan array binding signal (z-score),[13],-0.397
same,glycan array binding signal (z-score),[14],0.215
same,glycan array binding signal (z-score),[15],0.207
same,glycan array binding signal (z-score),[16],-1.06
same,glycan array binding signal (z-score),[17],-0.055
same,glycan array binding signal (z-score),[18],0.287
same,glycan array binding signal (z-score),[19],-0.336
same,glycan array binding signal (z-score),[20],0.036
same,glycan array binding signal (z-score),[21],-0.129
same,glycan array binding signal (z-score),[22],-0.738
same,glycan array binding signal (z-score),[23],-0.358
same,glycan array binding signal (z-score),[24],3.19
same,glycan array binding signal (z-score),[25],-0.646
same,glycan array binding signal (z-score),[26],3.06
same,glycan array binding signal (z-score),[27],0.691
